CHT PAM: allosteric activators of human choline transporter CHT; B-score at 10 µM; AID 488977; Q9GZV3; CHT-expressing cells, membrane potential dye, choline EC20; hits give high values; LV-AA mutant CHT in HEK293 cells; hit rate 0.49% among 310,000;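 active = initial fluorescence not abnormally high and integrated response B-score, plate-corrected, over 3 SD above library mean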
Kir21 block: blocks the mouse Kir2.1 inward-rectifier potassium channel; P35561; HEK293-Kir2.1, FluxOR thallium flux fluorescence; hits give low values; B-score at 10 µM; hit rate 0.85% among 310,000;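 active = fluorescence ratio B-score at or below minus 3 SD of library scores, with starting-brightness B-score within 2 SD, cut at about -4.2 in these data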;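 note: channel flux triggered by added potassium and thallium sulfate stimulus; B-score of peak minus minimum fluorescence over baseline after thallium stimulus; more negative B-score means stronger Kir2.1 block with less thallium influx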
TMEM16A inh: blocks the mouse calcium-activated chloride channel TMEM16A | normalized B-score (activity score, 25-100; higher = stronger inhibition) at 10 µM | AID 588511 | Q8BHY3 | hit rate 1.2% among 310,000 | HEK293 TMEM16A/YFP iodide influx fluorescence, ionomycin;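 active = ratio plate-corrected score three or more library SD toward inhibition, starting fluorescence score within five deviations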;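 note: score derived from kinetic fluorescence span divided by baseline fluorescence per well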
Rce1 inh: yeast Ras-converting enzyme inhibition; AID 2563; calls only; Q03530; hit rate 0.27% among 290,000; yeast membranes, quenched prenylated peptide cleavage fluorescence;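 active = fall in fluorescence gain of 50% or more versus controls, with final raw signal at or below 3038400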;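 note: plate controls were neutral control wells for no effect and wells lacking membranes for full effect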
Target sequence (Q03530 whole entry, looked up): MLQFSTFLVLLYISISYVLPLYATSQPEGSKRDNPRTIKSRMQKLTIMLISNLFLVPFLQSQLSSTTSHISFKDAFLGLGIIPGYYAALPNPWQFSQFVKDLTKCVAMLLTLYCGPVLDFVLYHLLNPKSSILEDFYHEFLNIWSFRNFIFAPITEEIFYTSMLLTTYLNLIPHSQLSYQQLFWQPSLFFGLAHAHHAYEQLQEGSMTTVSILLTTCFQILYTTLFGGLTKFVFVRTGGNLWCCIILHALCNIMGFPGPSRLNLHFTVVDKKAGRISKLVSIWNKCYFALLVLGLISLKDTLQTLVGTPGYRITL
CHT block: human CHT choline transport inhibition | Q9GZV3 | CHT-expressing cells, membrane potential dye, choline response; hits give low values | B-score at 10 µM | hit rate 0.86% among 310,000;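 active = B-score over 3 SD under the library average, and starting fluorescence ratio not unusually high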;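 note: choline stimulus applied at its EC90 after an EC20 pre-addition; B-score computed on integrated fluorescence ratio after choline addition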
TMEM16A act: activates or potentiates the mouse TMEM16A chloride channel; B-score at 10 µM; HEK293 TMEM16A/YFP-H148Q/I152L, iodide quench fluorescence; hits give low values; Q8BHY3; hit rate 0.3% among 340,000; AID 623877;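 active = fluorescence-ratio B-score plate-corrected deviation score at least 3 library SD below zero, with starting fluorescence score within 5 deviations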;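 note: channel opened by trigger with iodide after compound preincubation; score built on the fluorescence ratio of max minus min over baseline; more negative score means more quench and so TMEM16A activation or potentiation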
* = called active by the depositor; i = inactive; · = no result given; + = active, no number. An excerpt weighted towards active compounds, which were near 3.2% of everything screened.

SMILES	CHT PAM	Kir21 block	TMEM16A inh	Rce1 inh	CHT block	TMEM16A act
CNc1nc2c(N)ncnc2n1[C@H]1O[C@@H](CO)[C@H](O)[C@@H]1O	i	0.54	i	i	-7.6*	i
CCOC(=O)C1CCN(CC(=O)Nc2ccc(S(=O)(=O)N3CCC(C)CC3)cc2)CC1	i	0.6	i	i	i	i
CCOc1ccc(OCCC(=O)OCC(=O)Nc2ccc(C)c(S(=O)(=O)N3CCCCC3)c2)cc1	i	1.4	100*	i	i	i
CCCN(CCC)S(=O)(=O)c1ccc2c(c1)CCCN2C(C)=O	i	-3.2	i	i	i	i
Nc1ccccc1C(=O)NC(=O)Nc1ccc(Oc2ncc(Br)cn2)c(Cl)c1	·	·	·	·	·	i
CC1CCN(C(=O)C2CCCN(c3ncnc4c3nc3n4CCCCC3)C2)CC1 (stereo not drawn)	i	-0.51	i	i	i	i
CCOc1ccc(Nc2nc(N)nc(CCl)n2)cc1	i	0.26	i	i	i	i
CS/C(=N\S(=O)(=O)c1ccc(Cl)cc1)c1ccccc1	i	-5.3*	i	i	i	i
CC(=O)N1CCc2cc(S(=O)(=O)Nc3cccc(C(F)(F)F)c3)ccc21	i	1.8	25*	i	i	i
CCN1CCN(c2ccc(NC(=O)c3ccc(Cl)c(S(=O)(=O)N4CCCC4)c3)cc2)CC1	·	·	·	·	·	i
CN(CCOCCOc1ccc2ccccc2c1)Cc1ccccc1	i	-7*	i	i	i	i
COc1cc(C(=O)Nc2cccc(S(=O)(=O)N3CCCC3)c2)cc(OC)c1C	i	-0.93	i	i	i	i
O=C1/C(=C/c2ccc(Br)cc2)Oc2cc(O)ccc21	i	-1.1	100*	i	i	i
CCN(C(=O)COC(=O)c1ccccc1Cc1ccccc1)C1CCS(=O)(=O)C1 (stereo not drawn)	i	0.04	i	i	i	i
CCC(=O)Nc1c(C(=O)Nc2cccc(OC)c2)oc2ccccc12	i	-4.4e-16	i	i	i	i
O=C(Nc1ncc(Br)s1)C(Cc1ccccc1)n1cccc1 (stereo not drawn)	i	-1.5	100*	i	i	i
Cc1c(OCC(=O)OC(C)(C)C)ccc2c3c(c(=O)oc12)CCC3	i	0.13	i	i	i	i
CN(CCC#N)C(=O)COC(=O)[C@H](Cc1ccccc1)N1C(=O)c2ccccc2C1=O	i	0.02	i	i	i	i
Clc1ccc(-c2noc(CSc3nnc(-c4ccncc4)n3-c3ccccc3)n2)cc1	i	-1.2	100*	i	i	i
CN1CCN(CC(O)(c2ccc(Cl)cc2)c2ccc(Cl)cc2)CC1	i	-8.8*	i	i	i	i
CN(C)CC(CCC(CN(C)C)C(=O)c1ccccc1)C(=O)c1ccccc1 (stereo not drawn)	·	-1.7	·	i	·	-9.5*
COc1cc2nc(Nc3ccc(F)cc3)nc(N)c2cc1OC	i	-5.9*	i	i	i	i
COc1cc(C(=O)NNC(=S)NC(=O)c2ccc(F)cc2)cc(OC)c1OC	i	-0.13	i	i	i	i
COc1ccc(NC(=O)COc2coc(CN3c4ccccc4CC3C)cc2=O)cc1 (stereo not drawn)	i	0.06	i	i	i	i
O=[N+]([O-])c1ccc(S(=O)(=O)N2CCSC2c2ccco2)cc1 (stereo not drawn)	i	-4.6*	i	i	i	i
SMILES	CHT PAM	Kir21 block	TMEM16A inh	Rce1 inh	CHT block	TMEM16A act
N#C/C(=C/c1ccc(C(=O)O)cc1)C(=O)Nc1ccccc1	i	0.2	i	i	i	i
CCC1CCCCN1CCCNC(=O)c1ccc2c(c1)N(Cc1c(F)cccc1Cl)C(=O)CS2 (stereo not drawn)	i	0.54	i	i	-5.4*	i
O=c1c(Cc2ccc(Cl)cc2Cl)c(O)ccn1Cc1ccc(Cl)cc1	i	0.95	100*	i	i	i
Cc1nnc(SCCn2c(N3CCC(Cc4ccccc4)CC3)nc3c2c(=O)[nH]c(=O)n3C)s1	i	0.01	i	i	i	·
CCOC(=O)C1=NN(C(=O)c2ccc(C)cc2)C(O)(c2ccc(Cl)cc2)C1 (stereo not drawn)	i	0.42	100*	i	i	i
O=[N+]([O-])c1ccc(NC(=S)N2CCc3ccccc32)cc1	i	-0.58	100*	i	i	i
COc1ccc(NS(=O)(=O)c2cccc(NC(=O)CCS(=O)(=O)c3ccccc3)c2)cc1	i	0.07	i	i	i	i
COc1cc(CNCCc2c[nH]c3ccccc23)ccc1OCc1ccccc1F	i	-8.2*	i	i	i	i
Nc1nc2c(ncn2COC(CO)CO)c(=O)[nH]1	i	0.26	i	+	i	i
CC(CCc1ccccn1)(CCc1ccccn1)C(=O)c1ccccc1	·	·	·	·	·	i
COc1ccc(OC)c(/C=N/NC(=O)Cn2ccnc2C)c1	i	-0.55	i	+	i	i
CCCCNC(=O)c1ccc(NC(=O)CC2SC(N3CCCC3)=NC2=O)cc1 (stereo not drawn)	·	·	·	·	·	-26*
N#C/C(=C(/O)COc1ccc(Cl)cc1)c1nc2ccccc2s1	i	-0.07	100*	i	i	i
CC(C)c1ccc2c(c1)C(N1CCNCC1)Cc1ccc(F)cc1S2 (stereo not drawn)	i	-5.2*	i	i	i	i
Cc1ccc(C(=O)NCCCc2ccccc2)s1	i	0.09	i	i	i	i
Cc1ccnc(N/N=C/c2ccccc2)n1	i	1.3	i	i	i	i
CCOc1ccc(CCNC(=O)C2(c3ccccc3)CC2)cc1OCC	i	-4.5*	i	i	i	i
C#CCNC(=O)C1=C[C@H](c2ccc(Br)cc2)C[C@H](OCc2ccc(CO)cc2)O1	i	-4.8*	i	i	i	i
COC(=O)c1ccc(C)c(-n2c(=O)n(Cc3ccccc3)c(=O)c3[nH]cnc32)c1	i	0.9	i	i	i	i
